According to PubChem BioAssay (Tox21):
“And” between values parts separate entries of the source, which are not always exact repeats. Equal values may be shown once. Records with an inconclusive call do not appear. Some structures have more than one record in an assay (separate samples or runs), and their calls can disagree. The source made the active and inactive calls. Unless noted, calls come from the whole dose curve; as a rule, active = well fitted curve in the direction sought with a large enough effect in the repeat runs; inconclusive = weak or mixed curves; inactive = no such curve, though single readings can be large; an effect the other way counts as inactive or inconclusive. Starred links: 1 amine or outer side, 2 acyl side, 3 side chain; linkers in the order of their positions; H or OH if unused. Positions of bridges follow the written chain, without caps; N, C: chain ends. Non-standard residues stand in square brackets, D forms with d. Residues, ends and D or L forms follow the SMILES beside them. Chains are numbered I, II in the order given. Actinocin(9to1) = Cc1c2oc3c(C)ccc(C(=O)[*:1])c3nc-2c(C(=O)[*:2])c(N)c1=O; NMeV = CN[C@H](C(=O)O)C(C)C; Sar = CNCC(=O)O

Tests used:
[1] = qHTS assay to identify small molecule antagonists of the estrogen related receptor (ERR) signaling pathway from Tox21 library - cell viability counter screen (AID 1224834); note: nearly all actives have a fitted effect of over 30% in size
Outline: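 After 17.5 h of compound exposure at 37 C, ERR cells are incubated with CellTiter-Fluor for 30 min and fluorescence intensity serves as the viability measure.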

[2] = target: Luciferin 4-monooxygenase (Photinus pyralis) (UniProt P08659); assay: qHTS assay to identify small molecule inhibitors of firefly luciferase (AID 1224835); note: nearly all actives have a fitted effect of over 25% in size
Luciferin 4-monooxygenase (Photinus pyralis), sequence (P08659 whole entry, looked up): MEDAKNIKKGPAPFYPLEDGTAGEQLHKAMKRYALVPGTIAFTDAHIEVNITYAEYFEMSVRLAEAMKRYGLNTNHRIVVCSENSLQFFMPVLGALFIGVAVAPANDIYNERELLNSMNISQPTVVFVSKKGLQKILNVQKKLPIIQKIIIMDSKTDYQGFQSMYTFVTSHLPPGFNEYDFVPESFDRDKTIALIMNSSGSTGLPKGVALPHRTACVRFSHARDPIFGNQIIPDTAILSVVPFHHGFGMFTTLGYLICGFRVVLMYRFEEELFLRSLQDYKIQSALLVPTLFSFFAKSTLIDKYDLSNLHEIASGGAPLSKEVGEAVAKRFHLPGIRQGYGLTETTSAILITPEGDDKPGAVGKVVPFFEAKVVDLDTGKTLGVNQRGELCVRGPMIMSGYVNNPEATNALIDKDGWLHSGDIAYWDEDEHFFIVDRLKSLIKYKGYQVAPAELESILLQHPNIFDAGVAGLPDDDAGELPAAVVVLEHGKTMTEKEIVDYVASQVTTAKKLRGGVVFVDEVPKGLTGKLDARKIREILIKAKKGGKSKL
Outline: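 Quantitative HTS format; KM concentrations of both substrates. Purified P. pyralis FLuc activity quantified from luminescence images.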

[3] = qHTS assay to identify small molecule agonists of the constitutive androstane receptor (CAR) signaling pathway - cell viability counter screen (AID 1224836); note: nearly all actives have a fitted effect of over 45% in size
Outline: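 HepG2 cells stably carrying hCAR and a CYP2B6-2.2kb reporter were plated 4 h, then given compounds at 15 concentrations plus PK11195 (final 0.75 uM). After 23 h at 37 C, viability was read by CellTiter-Fluor fluorescence.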

[4] = qHTS assay to identify small molecule antagonists of the constitutive androstane receptor (CAR) signaling pathway - cell viability counter screen (AID 1224837); note: nearly all actives have a fitted effect of over 45% in size
Outline: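 Counter screen run in HepG2-CYP2B6-hCAR cells: 4 hr settle, compound titration (15 concentrations) with 50 nM CITCO, 23 hr at 37 C/5% CO2, CellTiter-Fluor fluorescence.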

[5] = target: Nuclear receptor subfamily 1 group I member 3 (Homo sapiens) (UniProt Q14994); assay: qHTS assay to identify small molecule antagonists of the constitutive androstane receptor (CAR) signaling pathway (AID 1224838); note: nearly all actives have a fitted effect of over 40% in size
Nuclear receptor subfamily 1 group I member 3 (Homo sapiens), sequence (Q14994 whole entry, looked up): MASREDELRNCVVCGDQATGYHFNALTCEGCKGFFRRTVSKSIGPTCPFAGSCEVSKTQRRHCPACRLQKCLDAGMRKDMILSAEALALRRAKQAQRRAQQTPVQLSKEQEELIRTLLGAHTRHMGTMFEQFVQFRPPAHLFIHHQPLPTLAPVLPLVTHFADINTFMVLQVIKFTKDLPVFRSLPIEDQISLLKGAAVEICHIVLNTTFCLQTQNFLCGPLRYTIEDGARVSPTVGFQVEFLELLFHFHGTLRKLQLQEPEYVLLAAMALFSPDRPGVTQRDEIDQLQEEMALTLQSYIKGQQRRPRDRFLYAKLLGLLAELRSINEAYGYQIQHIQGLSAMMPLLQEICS
Outline: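 Cell line: HepG2 double-stable for hCAR and CYP2B6-2.2kb reporter. Agonist: CITCO, 50 nM final. Compounds: 15 concentrations, 24 h, 37 C. Detection: ONE-Glo luminescence.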

[6] = target: Nuclear receptor subfamily 1 group I member 3 (Homo sapiens) (UniProt Q14994); assay: qHTS assay to identify small molecule agonists of the constitutive androstane receptor (CAR) signaling pathway (AID 1224839); note: nearly all actives have a fitted effect of over 15% in size
Outline: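 HepG2 cells stably expressing hCAR and a CYP2B6-2.2kb luciferase reporter were treated with compounds at 15 concentrations plus 0.75 uM PK11195 (final) for 24 h at 37 C; luminescence was read after ONE-Glo addition.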

[7] = qHTS assay to identify small molecule antagonists of the estrogen related receptor signaling pathway with the pleiotropic PPARgamma coactivator (PGC) from Tox21 10K library - cell viability counter screen (AID 1224840; active = well fitted cell-killing curve with a large enough effect in the repeat runs, not every such curve was filed as active; note: nearly all actives have a fitted effect of over 40% in size)
Outline: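 Following seeding of 2,000 PGC/ERR cells/well and 6 hours' incubation, test compounds were delivered in DMSO. The plates then sat 17.5 hours at 37 C before a fluorogenic live-cell protease reagent (CellTiter-Fluor) was read after 30 min.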

[8] = target: Thyrotropin receptor (Homo sapiens) (UniProt P16473); assay: qHTS assay to identify small molecule agonists of the thyroid stimulating hormone receptor (TSHR) signaling pathway (AID 1224843; calls by dose curve; note: nearly all actives have a fitted effect of over 45% in size)
Thyrotropin receptor (Homo sapiens), sequence (P16473 whole entry, looked up): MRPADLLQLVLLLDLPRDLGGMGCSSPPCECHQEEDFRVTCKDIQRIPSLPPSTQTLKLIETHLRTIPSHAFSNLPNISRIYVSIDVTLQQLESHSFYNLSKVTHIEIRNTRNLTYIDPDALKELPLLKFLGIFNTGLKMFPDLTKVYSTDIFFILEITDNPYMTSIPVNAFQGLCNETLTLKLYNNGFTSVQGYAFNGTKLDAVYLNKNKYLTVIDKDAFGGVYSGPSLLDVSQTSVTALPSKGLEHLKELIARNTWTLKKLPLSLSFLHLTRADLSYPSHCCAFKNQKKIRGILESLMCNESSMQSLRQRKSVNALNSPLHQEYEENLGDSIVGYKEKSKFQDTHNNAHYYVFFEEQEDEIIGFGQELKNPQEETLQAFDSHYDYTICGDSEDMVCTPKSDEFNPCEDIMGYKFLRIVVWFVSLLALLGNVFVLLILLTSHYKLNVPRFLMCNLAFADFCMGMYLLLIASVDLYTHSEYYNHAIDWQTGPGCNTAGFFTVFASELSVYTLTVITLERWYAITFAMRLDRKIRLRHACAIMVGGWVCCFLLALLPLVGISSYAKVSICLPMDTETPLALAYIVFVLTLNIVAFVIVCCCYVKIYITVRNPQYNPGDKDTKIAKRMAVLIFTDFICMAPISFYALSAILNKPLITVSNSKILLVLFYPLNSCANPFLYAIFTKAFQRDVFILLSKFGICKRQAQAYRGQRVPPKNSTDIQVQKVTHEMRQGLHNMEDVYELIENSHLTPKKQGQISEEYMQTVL
Outline: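 TSHR-expressing HEK293 cells (800 per well) were exposed to compounds for 30 min at room temperature. cAMP was then detected by HTRF competition with cAMP-d2 and anti-cAMP cryptate, read after 1 h at room temperature. Fifteen concentrations, triplicate.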

[9] = qHTS assay to identify small molecule antagonists of the estrogen related receptor signaling pathway with the pleiotropic PPARgamma coactivator (PGC) from Tox21 10K library (AID 1224841; call rule not given here; note: actives are mostly falling curves and most rising ones were filed inactive; nearly all actives have a fitted effect of over 50% in size)
Outline: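 qHTS antagonist format: PGC/ERR cells, 2k/well, compound in DMSO by pin transfer after 6 h attachment, 18 h treatment at 37 C, One-Glo luminescence read at 30 min.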

[10] = qHTS assay to identify small molecule agonists of the estrogen related receptor signaling pathway with the pleiotropic PPARgamma coactivator (PGC) from Tox21 10K library (AID 1224842); note: nearly all actives have a fitted effect of over 15% in size
Outline: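 PGC/ERR reporter cells (NTP line) were seeded 2,000 per well, rested 6 h at 37 C/5% CO2, then pin-dosed with compounds in DMSO for 18 h at 37 C; luciferase read by One-Glo luminescence after 30 min at room temperature.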

Measured: Potency
Potency is the fitted concentration of half-maximal effect.

c1ccc2cc3c(ccc4ccccc43)cc2c1
active: [2] 5.66 µM and 8.94 µM | [6] 30.7 µM and 27.3 µM
not listed: [9] | [10]
inactive: all other assays above

Cc1occc(=O)c1OC(=O)C(C)C
not listed: [6]
inactive: all other assays above

Nc1nc2ccccc2[nH]1
not listed: [9] | [10]
inactive: all other assays above

CC(C)(C)NCC(O)COc1ccccc1OCC1CCCO1 (configuration not stated)
not listed: [6]
inactive: all other assays above

O=Nc1ccc(Nc2ccccc2)cc1
active: [1] 19.4 µM and 24.3 µM | [2] 35.8 µM and 39.9 µM | [6] 17.2 µM | [7] 15.4 µM and 19.3 µM | [10] 9.69 µM
inactive: [3] | [4] | [5]

CC(=O)OCC1=C(C(=O)O)N2C(=O)[C@@H](NC(=O)Cc3cccs3)[C@H]2SC1
not listed: [9] | [10]
inactive: all other assays above

C/C=C/c1ccc(OCC)c(O)c1
active: [2] 31.7 µM and 35.6 µM
not listed: [9] | [10]
inactive: all other assays above

OCCN1CCNCC1
not listed: [6]
inactive: all other assays above

CCc1cc(C(C)(C)C)c(O)c(C(C)(C)C)c1
inactive and 12.2 µM (active): [6]
not listed: [9] | [10]
inactive: all other assays above

CC(C)(c1ccccc1)c1ccc(Nc2ccc(C(C)(C)c3ccccc3)cc2)cc1
not listed: [6]
inactive: all other assays above

CCCCCCC(O)CCCCCCCCCCC(=O)O (configuration not stated)
not listed: [6] | [10]
inactive: all other assays above

O=c1n(CC2CO2)c(=O)n(CC2CO2)c(=O)n1CC1CO1 (configuration not stated)
active: [1] 60.8 µM | [3] 54.2 µM and 61.1 µM | [4] 60.8 µM and 54.5 µM | [5] 76.5 µM and 61.1 µM
inactive: [2] | [6] | [8]

CCN1CCCC1CNC(=O)c1cc(S(=O)(=O)CC)c(N)cc1OC (configuration not stated)
not listed: [6] | [10]
inactive: all other assays above

COc1cc(C(=S)N2CCOCC2)ccc1O
not listed: [6]
inactive: all other assays above

CCOC(=O)C(C)C(C)=O (configuration not stated)
not listed: [6] | [10]
inactive: all other assays above

CC(COc1ccccc1)N(CCCl)Cc1ccccc1 (configuration not stated)
active: [6] 27.6 µM and 8.63 µM and 10.6 µM | [8] 30.9 µM and 43.3 µM and 29.8 µM
not listed: [9] | [10]
inactive: all other assays above

CC(=O)O[C@]1(C(C)=O)CC[C@H]2[C@@H]3C[C@H](C)C4=CC(=O)CC[C@]4(C)[C@H]3CC[C@@]21C
active: [1] 61.1 µM
not listed: [9] | [10]
inactive: all other assays above

CC(=O)C1=C(C)[C@@H]2C[C@@]3(C1)[C@H](C)CC[C@H]3C2(C)C
active: [6] 40.3 µM and 27.3 µM
not listed: [9] | [10]
inactive: all other assays above

O=C1NCC2(CCN(CCc3ccccc3)CC2)O1
not listed: [9] | [10]
inactive: all other assays above

N[C@@H]1CONC1=O
not listed: [6]
inactive: all other assays above

CC(C)(O)CCC(C)(C)O
not listed: [6]
inactive: all other assays above

O=C(OCc1ccccc1)c1ccc(O)cc1
active: [2] 31.7 µM and 15.5 µM
not listed: [9] | [10]
inactive: all other assays above

c1cc(C(c2ccc(OCC3CO3)cc2)C(c2ccc(OCC3CO3)cc2)c2ccc(OCC3CO3)cc2)ccc1OCC1CO1 (configuration not stated)
79.8 µM (active) and inactive: [9]
active: [2] 16.5 µM
not listed: [6]
inactive: all other assays above

CC(C)CCOC(=O)c1ccc(N(C)C)cc1
active: [2] 3.47 µM | [10] 10.6 µM
not listed: [6]
inactive: all other assays above

CCCNC(C)C(=O)Nc1ccccc1C (configuration not stated)
not listed: [9] | [10]
inactive: all other assays above

Oc1c(Cl)cc(Cl)c(Cl)c1Cc1c(O)c(Cl)cc(Cl)c1Cl
active: [1] 13.6 µM and 13.7 µM and 8.41 µM | [3] 7.67 µM | [4] 9.44 µM | [5] 10.8 µM and 10.9 µM and 9.44 µM
inactive: [2] | [6]
15.3 µM (active) and inactive: [8]

CN(C)c1ccc2nc3ccc(=[N+](C)C)cc-3sc2c1
active: [1] 4.16 µM and 6.11 µM and 5.96 µM | [2] 15.3 µM and 20 µM and 17.4 µM | [3] 24.3 µM and 13.3 µM | [4] 27.3 µM and 11.9 µM | [7] 2.62 µM and 7.7 µM | [9] 1.86 µM and 1.93 µM and 2.66 µM
inactive: [5] | [10]

Cc1c2oc3c(C)ccc(C(=O)N[C@@H]4C(=O)N[C@H](C(C)C)C(=O)N5CCC[C@H]5C(=O)N(C)CC(=O)N(C)[C@@H](C(C)C)C(=O)O[C@@H]4C)c3nc-2c(C(=O)N[C@@H]2C(=O)N[C@H](C(C)C)C(=O)N3CCC[C@H]3C(=O)N(C)CC(=O)N(C)[C@@H](C(C)C)C(=O)O[C@@H]2C)c(N)c1=O (I: T[dV]P[Sar][NMeV] / II: T[dV]P[Sar][NMeV]; ester I:1-I:C, II:1-II:C; linker I:N-II:N via Actinocin(9to1))
active: [1] 7.48 µM and 188 nM | [3] 0.0133 µM | [4] 7.5 nM and 33.5 nM | [5] 1 nM | [7] 266 nM
inactive: [2]

CCC(CO)(CO)COCC(CC)(CO)CO
not listed: [10]
inactive: all other assays above

CC(C)CCOCc1ccccc1
not listed: [6]
inactive: all other assays above

Cc1ccc(S(=O)(=O)Oc2ccc(N=Nc3ccc(-c4ccc(N=Nc5c(O)ccc6cc(S(=O)(=O)O)cc(S(=O)(=O)O)c56)c(C)c4)cc3C)cc2)cc1
active: [1] 19.4 µM and 17.8 µM | [2] 63.5 µM and 23.2 µM | [3] 27.4 µM and 20 µM | [4] 27.4 µM and 31.6 µM | [7] 19.4 µM and 20 µM | [9] 17.3 µM
inactive: [5] | [10]

O=C(Cl)c1cccc(C(=O)Cl)c1
not listed: [9] | [10]
inactive: all other assays above

Cc1cc(C2(c3cc(C)c(O)cc3C)OS(=O)(=O)c3ccccc32)c(C)cc1O
active: [1] 21.7 µM and 24.3 µM | [2] 35.6 µM | [3] 24.3 µM and 27.3 µM | [4] 24.3 µM and 19.3 µM | [7] 19300 nM
34.4 µM (active) and inactive: [9]
inactive: [5] | [10] | [8]

[Cl][In]([Cl])[Cl]
active: [2] 36.6 µM and 39.9 µM
inactive: [1] | [3] | [4] | [5] | [7]

CCOc1ccccc1C(N)=O
not listed: [9] | [10]
inactive: all other assays above

CC1COc2c(N3CCN(C)CC3)c(F)cc3c(=O)c(C(=O)O)cn1c23 (configuration not stated)
inactive: [1] | [2] | [3] | [4] | [7] | [8]
